According to ChEMBL document CHEMBL4513135, “CO-ADD screening of IQOG CSIS (Spain) compounds”:
Results with a measured potency or affinity are listed apart.

How the values were obtained:
[1] = system: Klebsiella pneumoniae; conditions: Concentration 32 ug.mL-1; ASSAY_TEST Inhibition of Bacterial Growth; detection method Absorption (OD600); MEDIA CAMHB; plate type 384well; NBS; CORNING #3640; time 18 hr
[2] = system: Candida albicans; conditions: 32 ug/mL
[3] = system: Cryptococcus neoformans; conditions: Concentration 32 ug.mL-1; ASSAY_TEST Inhibition of Fungal Growth; detection method Resazurin; Absorption (OD600-OD570); plate type 384well; NBS; CORNING #3640

Structure (SMILES): COc1ccc(C=C2N=C(c3ccccc3)SC2=O)cc1
- Inhibition [1]: 19.45%
- Inhibition [2]: 0.65%
- Inhibition [3]: -2.03%

Structure (SMILES): Cn1c(CNNC(=O)c2ccco2)cc2ccccc21
- Inhibition [1]: -22.42%
- Inhibition [2]: 1.4%
- Inhibition [3]: -3.17%

Structure (SMILES): C#CCN1CCc2nc3nc(NC4CCN(Cc5ccccc5)CC4)c(C#N)cc3c(N)c2C1
- Inhibition [1]: 10.49%
- Inhibition [2]: 5.66%
- Inhibition [3]: -17.48%

Structure (SMILES): N#Cc1cc(C#N)c(NCCCCC2CCN(Cc3ccccc3)CC2)nc1N
- Inhibition [1]: 18.34%
- Inhibition [2]: 1.01%
- Inhibition [3]: -105.28%

Structure (SMILES): CN1C/C(=C\Cl)n2c1c(C#N)c(-c1ccccc1)c(C#N)c2=O
- Inhibition [1]: 4.05%
- Inhibition [2]: 3.56%
- Inhibition [3]: -47.27%

Structure (SMILES): c1ccc(Cn2ccc3ccccc32)cc1
- Inhibition [1]: 13.32%
- Inhibition [2]: 4.28%
- Inhibition [3]: -3.9%

Structure (SMILES): CCOC(=O)c1cc2c(N)c3c(nc2nc1C)CCCC3
- Inhibition [1]: -0.45%
- Inhibition [2]: 0.86%
- Inhibition [3]: -82.76%

Structure (SMILES): N#Cc1c(N)nc2c(c1-c1ccccc1)CN(Cc1ccccc1)CC2
- Inhibition [1]: 16.71%
- Inhibition [2]: 1.07%
- Inhibition [3]: -3.99%

Structure (SMILES): N#CC1=C(N)Oc2ccc3ccccc3c2C1c1ccccc1[N+](=O)[O-] (stereo not given)
- Inhibition [1]: 9.29%
- Inhibition [2]: 2.32%
- Inhibition [3]: -44.45%

Structure (SMILES): CC(=O)n1cc(/C=C2\N=C(c3ccccc3)OC2=O)c2ccccc21
- Inhibition [1]: 0.98%
- Inhibition [2]: 1.66%
- Inhibition [3]: -2.55%

Structure (SMILES): COc1nc(N)c(C#N)c(-c2ccccc2)c1C#N
- Inhibition [1]: 5.51%
- Inhibition [2]: 1.23%
- Inhibition [3]: -13.41%

Structure (SMILES): COc1ccccc1-c1c(C#N)c(=O)oc2c1ccc1ccccc12
- Inhibition [1]: 11.02%
- Inhibition [2]: 9.28%
- Inhibition [3]: -7.79%

Structure (SMILES): COc1cccc(C2c3ccc4ccccc4c3OC(=NBr)C2(Br)C#N)c1 (stereo not given)
- Inhibition [1]: 5.65%
- Inhibition [2]: -0.64%
- Inhibition [3]: -51.44%

Structure (SMILES): N#Cc1c(Cl)nc(NC2CCN(Cc3ccccc3)CC2)c(C#N)c1-c1ccccc1
- Inhibition [1]: 0.34%
- Inhibition [2]: -0.87%
- Inhibition [3]: -53.1%

Structure (SMILES): CCOC(=O)/C(C#N)=C\c1ccc([N+](=O)[O-])cc1
- Inhibition [1]: 10.6%
- Inhibition [2]: 5.79%
- Inhibition [3]: -3.2%

Structure (SMILES): CN(N=O)C(=O)NC1(C(=O)O)CC1c1ccccc1 (stereo not given)
- Inhibition [1]: 23.72%
- Inhibition [2]: 1.7%
- Inhibition [3]: -0.92%

Structure (SMILES): CCOC(=O)C1=C(C)OC(N)=C(C#N)C1c1ccc(F)cc1 (stereo not given)
- Inhibition [1]: 13.44%
- Inhibition [2]: 1.48%
- Inhibition [3]: -57.32%

Structure (SMILES): N#Cc1c(Cl)nc(Sc2ccccc2)c(C#N)c1-c1ccccc1
- Inhibition [1]: -3.62%
- Inhibition [2]: 2.71%
- Inhibition [3]: -38.87%

Structure (SMILES): CC(C(=O)O)c1c[nH]c2ccccc12 (stereo not given)
- Inhibition [1]: 21.1%
- Inhibition [2]: 31.5%
- Inhibition [3]: -3.89%

Structure (SMILES): CCOC(=O)c1cc2cc(OC)ccc2n1C
- Inhibition [1]: -11.12%
- Inhibition [2]: 0.11%
- Inhibition [3]: -3.08%

Structure (SMILES): CCOc1nc(N)c(C#N)cc1C#N.Cl
- Inhibition [1]: -1.63%
- Inhibition [2]: 2.86%
- Inhibition [3]: -26.15%

Structure (SMILES): N#Cc1c(N)nc(NCCCC2CCN(Cc3ccccc3)CC2)c(C#N)c1-c1ccccc1
- Inhibition [1]: 32.61%
- Inhibition [2]: 1.5%
- Inhibition [3]: -34.35%

Structure (SMILES): N#CC1=C(N)NC(=O)CC1c1ccccc1 (stereo not given)
- Inhibition [1]: 22.17%
- Inhibition [2]: 1.7%
- Inhibition [3]: -51.84%

Structure (SMILES): COc1ccc2c(c1)cc(C(=O)O)n2C
- Inhibition [1]: 11.78%
- Inhibition [2]: 31.1%
- Inhibition [3]: -23.41%

Structure (SMILES): O=C1SC(SCc2ccccc2)=NC1=Cc1ccc2c(c1)OCO2
- Inhibition [1]: -9.46%
- Inhibition [2]: 1.96%
- Inhibition [3]: -6.24%

Structure (SMILES): CC#CCN(Cc1ccccc1)c1nc(N)c(C#N)cc1C#N
- Inhibition [1]: -9.03%
- Inhibition [2]: 3.48%
- Inhibition [3]: -21.6%

Structure (SMILES): Cc1ccccc1-c1c(C=N)c(N)nc2c1S(=O)(=O)OC2(C)C
- Inhibition [1]: 10.81%
- Inhibition [2]: -0.01%
- Inhibition [3]: -3.14%

Structure (SMILES): C#CCNc1nc(OC)c(C#N)c(-c2ccccc2)c1C#N
- Inhibition [1]: 13.71%
- Inhibition [2]: 1.22%
- Inhibition [3]: -26.89%

Structure (SMILES): CCOC(=O)C1=C(C)Oc2nc3c(c(N)c2C1c1ccccc1OC)CCC3 (stereo not given)
- Inhibition [1]: 16.69%
- Inhibition [2]: -0.7%
- Inhibition [3]: -2.56%

Structure (SMILES): CCOC(=O)C1=C(C)Oc2nc3c(c(N)c2C1c1nccn1C)CCCCC3 (stereo not given)
- Inhibition [1]: 6.14%
- Inhibition [2]: 3.82%
- Inhibition [3]: -4.74%

Structure (SMILES): Cn1cc(/C=C2\NC(=S)NC2=O)c2ccccc21
- Inhibition [1]: 6.37%
- Inhibition [2]: -0.01%
- Inhibition [3]: -4.32%

Structure (SMILES): OCc1cc2ccccc2[nH]1
- Inhibition [1]: 6.48%
- Inhibition [2]: 2.35%
- Inhibition [3]: -4.31%

Structure (SMILES): CCOC(=O)c1cc2cc(O)ccc2n1C(=O)OC(C)(C)C
- Inhibition [1]: 2.98%
- Inhibition [2]: 1.56%
- Inhibition [3]: -9.8%

Structure (SMILES): COc1ccc2c(c1)cc(CNc1ccccc1)n2C
- Inhibition [1]: 12.88%
- Inhibition [2]: 1.07%
- Inhibition [3]: -85.66%

Structure (SMILES): CC#CCN.Cl
- Inhibition [1]: 8.69%
- Inhibition [2]: 3.96%
- Inhibition [3]: -2.53%
